Measured values published in PubChem BioAssay (NCATS).
Inconclusive results are not listed. Calls of active or inactive are those of the source. Unless noted, the call rests on the fitted dose curve; in most records, active means well fitted curve in either direction with a large enough effect (not every such curve was filed as active); inconclusive means small, poorly fitted or top-dose-only effect, or another doubt; inactive means flat fitted curve, though single readings scatter.

Legend:
[1] = target: Lysosomal acid glucosylceramidase (Homo sapiens) (UniProt P04062); assay: Glucocerebrosidase-p2 (AID 348; in the data active means potency below about 10 µM; further: potency means the concentration at half of the fitted maximal effect); settings: purified GBA, blue fluorogenic substrate, 40 min
Outline: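 Compounds titrated from 0.6 nM upwards against 0.2 nM enzyme in pH 5.9 citric acid/KH2PO4, taurocholate, tween-20; blue fluorogenic substrate 80 uM, 40 min room temperature, stopped and read Ex 365/Em 440 for AC50.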

[2] = AP1 Signaling Pathway (AID 357); settings: ME-180 AP-1-bla reporter, EGF-induced, beta-lactamase ratio, 5 h; at 7.69 µM (top of the series) unless noted;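 further: ME-180 reporter cells stimulated with EGF at its EC50 level; on the % scale 0 is the no-effect control and ±100 the full control effect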
Outline: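 Modulation of EGF-driven AP-1 transcription was assessed with a beta-lactamase reporter in ME-180 cells. Compound and EC50 EGF were co-incubated 5 hours at 37 °C before 2.5-hour CCF4 loading at room temperature and dual-emission reading.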

[3] = target: Cytochrome P450 1A2 (Homo sapiens) (UniProt P05177); assay: p450-cyp1a2 (AID 410; calls by dose curve; further: potency means the concentration at half of the fitted maximal effect;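 on activity change, negative = inhibition: -100% = full effect of reference inhibitor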); settings: recombinant CYP1A2, luciferin-ME demethylation, luminescence; series mostly up to 57 µM
Outline: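 Inhibition was calculated relative to 57 uM furafylline (full inhibition). The reaction used human CYP1A2 at 20nM with Luciferin-ME at its Km, 100uM, driven by an NADPH-regenerating system for 60 min at room temperature.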

[4] = NFAT Signaling Pathway (AID 444); settings: Jurkat NFAT-bla M1, carbachol, beta-lactamase ratio, 5 h; at 7.69 µM (top of the series) unless noted;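 further: carbachol stimulus at about its EC50 of 1 µM final; on the % scale 0 is the no-effect control and ±100 the full control effect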
Outline: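 Jurkat cells carrying an NFAT-driven β-lactamase reporter and co-transfected muscarinic M1 receptor were treated with compound plus carbachol (1 uM final, an EC50 level) for 5 h at 37 °C. CCF4 loading followed for 1 h at RT; 460/530 nm ratio gave %activity.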

[5] = Stat Signaling Pathway (AID 446); settings: ME-180 (cervical carcinoma) SIE beta-lactamase reporter, IL-6 stimulated, 5 h; at 7.69 µM (top of the series) unless noted;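 further: ME-180 cervical cancer cells given 40 pM IL-6 alongside compound; SIE-controlled beta-lactamase reporter measured as 460/530 nm FRET emission ratio; on the % scale 0 is the no-effect control and ±100 the full control effect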
Outline: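 IL-6/STAT signaling read in ME-180 cells via an SIE beta-lactamase reporter. Stimulus was 40 pM IL-6 (its AC50) for 5 hrs, so both activation and inhibition register.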

[6] = target: Glucocorticoid receptor (Homo sapiens) (UniProt P04150); assay: GR-EFC Redistribution (AID 451; calls by dose curve; further: potency means the concentration at half of the fitted maximal effect); settings: CHO-K1 GR-EFC translocation, beta-gal luminescence, 2 h
Outline: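 CHO-K1 cells stably expressing nuclear-localized β-gal enzyme acceptor and GR fused C-terminally to the enzyme donor fragment; ligand-driven nuclear translocation restores β-gal by complementation. Compounds titrated up to 46 uM final, 2 h at 37 °C; luminescence read.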

[7] = target: Mitogen-activated protein kinase 10 (Mus musculus) (UniProt Q61831); assay: JNK3 AlphaScreen Assay (AID 530); settings: JNK3 lysate, c-Jun phosphorylation; series mostly up to 57.1 µM;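 further: kinase came from lysate of stimulated human HepG2 cells; signal reports phosphorylation of biotinylated GST-cJun 1-79 at Ser73 with 10 µM ATP; on the % scale 0 is the no-effect control and ±100 the full control effect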
Outline: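 JNK3 came from HepG2 lysates pre-activated with IL-1beta and TNF-alpha and phosphorylated biotinylated GST-cJun (1-79) at 10 uM ATP, pH 7.6, room temperature. Compounds were titrated. AlphaScreen signal used anti-phospho-cJun (Ser73) antibody.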

[8] = target: 3',5'-cyclic-AMP phosphodiesterase 4B (Homo sapiens) (UniProt Q07343); assay: qHTS Assay for Inhibitors of PDE-IV (AID 607; active means well fitted activation curve with a large enough effect in the main read-out, with a control signal flat, not every such curve was filed as active; further: % of control where 0% means no effect); settings: HEK293 ACTOne CNG channel cells, membrane potential fluorescence; series mostly up to 22.9 µM
Outline: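 Live HEK293 cells with a modified cyclic nucleotide-gated (CNG) channel report intracellular cAMP via membrane-potential dye fluorescence (ex 535/em 590 nm). Endogenous PDE-IV was targeted. Compounds were tested at up to 22.9 uM final; RO 20-1724 100 uM served as control.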

[9] = target: Cytochrome P450 3A4 (Homo sapiens) (UniProt P08684); assay: qHTS Assay for Activators of Cytochrome P450 3A4 (AID 885; active means well fitted curve in the direction sought with a large enough effect; an effect the other way counts as inactive or inconclusive; further: nearly all actives have a fitted effect of over 65% in size; further: potency means the concentration at half of the fitted maximal effect); settings: recombinant CYP3A4, Luciferin-PPXE luminescence, 60 min; series mostly up to 57.1 µM
Outline: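 Quantitative HTS format: compounds preincubated with 20nM human CYP3A4 and Luciferin-PPXE substrate at KM, reaction started by NADPH regeneration, stopped after 60 min, luciferase luminescence read 20 min later.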

[10] = qHTS Assay for Lipid Storage Modulators (AID 1519; calls by dose curve); settings: Drosophila S3 cells, BODIPY lipid droplet/cell ratio, laser cytometry, cells loaded with oleic acid; for activity change, negative = inhibition: at 57.5 µM (top of the series)
Outline: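 Cells seeded at 5,000 per well were treated with compounds over a concentration series and loaded with oleic acid (400 uM, as added). Lipid droplet fluorescence (488 nm excitation, 500-530 nm channel) was read by laser-scanning cytometry and normalized to 20 uM Triacsin C.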

[11] = Primary qHTS for small molecule stabilizers of the endoplasmic reticulum resident proteome: Secreted ER Calcium Modulated Protein (SERCaMP) assay (AID 1508630; active means well fitted curve in the direction sought with a large enough effect; an effect the other way counts as inactive or inconclusive; further: on the % scale 0 is the no-effect control and ±100 the full control effect); settings: SH-SY5Y GLuc-SERCaMP (Gaussia luciferase released on ER calcium loss) secretion, thapsigargin, luminescence; series mostly up to 38.4 µM
Outline: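 GLuc-SERCaMP-expressing SH-SY5Y cells, pretreated 16 h with compound, are challenged with thapsigargin to empty ER calcium stores; after 4 h, coelenterazine is added directly to the medium and luminescence is imaged.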

[12] = target: Cytochrome P450 3A4 (Homo sapiens) (UniProt P08684); assay: qHTS Assay for Inhibitors and Substrates of Cytochrome P450 3A4 (AID 884; active means well fitted curve in the direction sought with a large enough effect; an effect the other way counts as inactive or inconclusive; further: nearly all actives have a fitted effect of over 50% in size; further: potency means the concentration at half of the fitted maximal effect); settings: recombinant CYP3A4, Luciferin-PPXE luminescence; series mostly up to 57.1 µM
Outline: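 20 nM human CYP3A4 with 25 uM Luciferin-PPXE (at KM) in 200 mM KPO4, preincubated 10 min with compound; NADPH regeneration started a 60 min RT reaction. Luciferin detected by luminescence, normalized to 57 uM ketoconazole as full inhibition.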

[13] = target: Cytochrome P450 2D6 (Homo sapiens) (UniProt P10635); assay: qHTS Assay for Inhibitors and Substrates of Cytochrome P450 2D6 (AID 891; active means well fitted curve in the direction sought with a large enough effect; an effect the other way counts as inactive or inconclusive; further: potency means the concentration at half of the fitted maximal effect; nearly all actives have a fitted effect of over 60% in size); settings: recombinant CYP2D6, luciferin-ME EGE luminescence; series mostly up to 57.1 µM
Outline: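 Human CYP2D6 (5 nM) with 30 uM Luciferin-ME EGE (at Km) in 100 mM KPO4, compound preincubated 10 min, then NADPH regeneration system for 60 min at room temperature. Luciferin read by luminescence; normalized to 1.43 uM quinidine.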

[14] = target: Cytochrome P450 2C19 (Homo sapiens) (UniProt P33261); assay: qHTS Assay for Inhibitors and Substrates of Cytochrome P450 2C19 (AID 899; active means well fitted curve in the direction sought with a large enough effect; an effect the other way counts as inactive or inconclusive; further: potency means the concentration at half of the fitted maximal effect; nearly all actives have a fitted effect of over 60% in size); settings: recombinant CYP2C19, luciferin-H EGE luminescence; series mostly up to 57.1 µM
Outline: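 Human CYP2C19 (5nM) with Luciferin-H EGE at 10uM (its KM) in 50mM KPO4 was preincubated with compound for 10 min at 37C. NADPH regeneration started a 60 min 37C reaction. Luciferin was read by luminescence, normalized to 57uM ketoconazole.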

[15] = measured here: cell count channel max response
[16] = measured here: lipid channel max response

Sequence of Cytochrome P450 2D6 (Homo sapiens) (P10635 whole entry, looked up): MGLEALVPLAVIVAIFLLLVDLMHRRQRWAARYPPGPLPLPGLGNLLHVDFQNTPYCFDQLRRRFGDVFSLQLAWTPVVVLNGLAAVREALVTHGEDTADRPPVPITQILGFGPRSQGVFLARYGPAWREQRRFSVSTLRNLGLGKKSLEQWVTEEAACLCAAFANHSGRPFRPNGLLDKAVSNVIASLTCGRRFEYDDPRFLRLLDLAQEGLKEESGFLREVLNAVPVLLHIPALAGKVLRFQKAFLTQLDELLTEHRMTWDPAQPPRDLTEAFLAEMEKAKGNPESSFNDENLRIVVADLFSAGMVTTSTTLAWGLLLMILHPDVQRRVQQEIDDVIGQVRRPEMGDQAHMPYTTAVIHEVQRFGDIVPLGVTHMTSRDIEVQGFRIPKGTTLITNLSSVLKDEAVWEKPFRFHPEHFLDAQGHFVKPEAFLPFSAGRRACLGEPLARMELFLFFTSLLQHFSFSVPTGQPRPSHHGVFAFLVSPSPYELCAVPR
Sequence of Glucocorticoid receptor (Homo sapiens) (P04150 whole entry, looked up, the tested form may be a part): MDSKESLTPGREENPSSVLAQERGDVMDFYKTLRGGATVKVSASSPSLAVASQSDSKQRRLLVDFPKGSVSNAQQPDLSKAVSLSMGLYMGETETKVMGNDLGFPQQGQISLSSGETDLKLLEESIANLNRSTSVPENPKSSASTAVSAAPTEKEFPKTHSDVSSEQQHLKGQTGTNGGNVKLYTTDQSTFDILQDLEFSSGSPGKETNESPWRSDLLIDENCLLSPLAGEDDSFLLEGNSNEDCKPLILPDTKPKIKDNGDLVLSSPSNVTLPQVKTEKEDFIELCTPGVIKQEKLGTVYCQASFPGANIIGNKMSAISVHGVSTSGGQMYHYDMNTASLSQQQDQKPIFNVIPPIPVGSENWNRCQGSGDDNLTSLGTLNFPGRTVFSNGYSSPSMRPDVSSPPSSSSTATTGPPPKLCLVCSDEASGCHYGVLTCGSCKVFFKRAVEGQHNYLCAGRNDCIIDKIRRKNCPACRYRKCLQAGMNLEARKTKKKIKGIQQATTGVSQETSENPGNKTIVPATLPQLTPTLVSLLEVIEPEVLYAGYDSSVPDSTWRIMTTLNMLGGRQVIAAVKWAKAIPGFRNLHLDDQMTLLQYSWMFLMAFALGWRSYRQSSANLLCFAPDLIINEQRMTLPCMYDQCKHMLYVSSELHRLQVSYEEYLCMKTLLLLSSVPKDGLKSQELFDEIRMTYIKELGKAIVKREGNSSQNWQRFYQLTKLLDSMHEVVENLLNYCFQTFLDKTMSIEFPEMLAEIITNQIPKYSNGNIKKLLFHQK
Sequence of Cytochrome P450 3A4 (Homo sapiens) (P08684 whole entry, looked up): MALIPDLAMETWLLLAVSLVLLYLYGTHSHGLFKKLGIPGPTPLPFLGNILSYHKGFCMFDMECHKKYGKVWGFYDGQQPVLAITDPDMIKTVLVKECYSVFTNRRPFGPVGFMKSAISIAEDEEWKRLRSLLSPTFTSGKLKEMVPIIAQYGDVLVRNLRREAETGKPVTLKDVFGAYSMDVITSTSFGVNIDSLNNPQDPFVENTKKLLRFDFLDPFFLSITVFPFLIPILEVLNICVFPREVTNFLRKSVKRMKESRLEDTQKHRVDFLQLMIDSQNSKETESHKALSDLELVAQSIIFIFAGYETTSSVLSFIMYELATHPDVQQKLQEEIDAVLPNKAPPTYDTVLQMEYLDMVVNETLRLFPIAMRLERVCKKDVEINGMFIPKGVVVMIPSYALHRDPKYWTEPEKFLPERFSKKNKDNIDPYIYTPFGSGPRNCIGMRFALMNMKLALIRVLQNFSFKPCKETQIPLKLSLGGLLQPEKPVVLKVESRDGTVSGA
Sequence of Cytochrome P450 1A2 (Homo sapiens) (P05177 whole entry, looked up): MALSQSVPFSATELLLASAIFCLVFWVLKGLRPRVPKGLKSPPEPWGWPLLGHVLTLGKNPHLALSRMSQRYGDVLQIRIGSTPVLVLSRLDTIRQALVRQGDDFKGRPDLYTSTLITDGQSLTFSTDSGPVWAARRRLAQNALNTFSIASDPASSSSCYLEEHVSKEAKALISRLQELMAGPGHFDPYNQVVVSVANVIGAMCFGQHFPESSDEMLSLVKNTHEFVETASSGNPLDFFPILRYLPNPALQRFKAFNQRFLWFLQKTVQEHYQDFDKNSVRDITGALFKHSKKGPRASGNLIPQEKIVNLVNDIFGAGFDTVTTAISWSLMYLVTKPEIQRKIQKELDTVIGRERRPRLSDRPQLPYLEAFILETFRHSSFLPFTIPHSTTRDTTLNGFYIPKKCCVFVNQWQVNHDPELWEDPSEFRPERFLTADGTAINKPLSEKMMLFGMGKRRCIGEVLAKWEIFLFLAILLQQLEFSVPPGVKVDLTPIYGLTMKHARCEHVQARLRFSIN
Sequence of 3',5'-cyclic-AMP phosphodiesterase 4B (Homo sapiens) (Q07343 whole entry, looked up): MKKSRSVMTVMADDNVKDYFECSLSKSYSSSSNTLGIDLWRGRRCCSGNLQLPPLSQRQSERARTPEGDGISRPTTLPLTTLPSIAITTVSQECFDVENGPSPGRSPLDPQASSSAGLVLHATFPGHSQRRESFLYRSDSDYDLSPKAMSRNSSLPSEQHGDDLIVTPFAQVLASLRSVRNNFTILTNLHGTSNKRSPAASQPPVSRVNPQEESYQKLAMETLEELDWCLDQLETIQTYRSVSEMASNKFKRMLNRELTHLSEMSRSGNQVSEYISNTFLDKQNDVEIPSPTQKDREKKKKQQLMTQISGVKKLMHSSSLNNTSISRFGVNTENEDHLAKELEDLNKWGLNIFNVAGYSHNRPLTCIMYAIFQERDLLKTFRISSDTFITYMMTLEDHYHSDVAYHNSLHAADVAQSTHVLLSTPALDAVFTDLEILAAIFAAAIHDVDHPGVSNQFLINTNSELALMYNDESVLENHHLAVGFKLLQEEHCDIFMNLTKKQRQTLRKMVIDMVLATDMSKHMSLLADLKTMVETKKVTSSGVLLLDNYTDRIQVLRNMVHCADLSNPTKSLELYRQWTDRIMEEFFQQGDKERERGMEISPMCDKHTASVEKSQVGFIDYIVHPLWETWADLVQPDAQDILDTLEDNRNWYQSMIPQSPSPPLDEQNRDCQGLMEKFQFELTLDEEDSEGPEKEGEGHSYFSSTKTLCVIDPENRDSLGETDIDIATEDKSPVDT
Sequence of Lysosomal acid glucosylceramidase (Homo sapiens) (P04062 whole entry, looked up): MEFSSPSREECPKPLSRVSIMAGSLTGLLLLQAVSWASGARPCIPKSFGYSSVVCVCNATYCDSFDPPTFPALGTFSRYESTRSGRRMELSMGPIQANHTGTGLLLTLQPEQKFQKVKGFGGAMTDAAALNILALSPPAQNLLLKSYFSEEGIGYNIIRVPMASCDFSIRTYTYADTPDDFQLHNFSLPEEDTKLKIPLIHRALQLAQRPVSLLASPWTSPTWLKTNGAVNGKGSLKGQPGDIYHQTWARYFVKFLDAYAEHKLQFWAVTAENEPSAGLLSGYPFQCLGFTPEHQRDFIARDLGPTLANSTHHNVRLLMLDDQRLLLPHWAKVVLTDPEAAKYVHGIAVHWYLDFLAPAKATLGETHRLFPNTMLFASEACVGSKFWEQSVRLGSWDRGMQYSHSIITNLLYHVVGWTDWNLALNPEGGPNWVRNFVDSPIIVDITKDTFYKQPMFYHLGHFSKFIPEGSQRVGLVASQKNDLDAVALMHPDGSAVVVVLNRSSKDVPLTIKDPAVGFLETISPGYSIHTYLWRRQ
Sequence of Cytochrome P450 2C19 (Homo sapiens) (P33261 whole entry, looked up): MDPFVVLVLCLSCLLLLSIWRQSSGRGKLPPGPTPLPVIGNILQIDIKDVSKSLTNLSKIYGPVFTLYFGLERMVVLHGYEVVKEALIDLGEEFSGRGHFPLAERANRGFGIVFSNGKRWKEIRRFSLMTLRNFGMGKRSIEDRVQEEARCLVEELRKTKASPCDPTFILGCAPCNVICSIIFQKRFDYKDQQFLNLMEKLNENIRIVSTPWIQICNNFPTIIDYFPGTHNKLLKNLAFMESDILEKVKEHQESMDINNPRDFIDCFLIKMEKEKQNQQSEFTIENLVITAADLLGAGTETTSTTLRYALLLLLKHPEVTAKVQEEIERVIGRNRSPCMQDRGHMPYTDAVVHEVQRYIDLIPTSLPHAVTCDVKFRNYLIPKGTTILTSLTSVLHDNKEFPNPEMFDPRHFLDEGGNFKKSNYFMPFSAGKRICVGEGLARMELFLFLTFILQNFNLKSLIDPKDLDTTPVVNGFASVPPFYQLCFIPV

COc1ccc(NC(=O)N2CCC3(CC2)CCN(C(=O)c2csnn2)CC3)cc1
17.2%: max response [10, 15]
inactive: Potency [1] > 11.4 µM | activity change, negative = inhibition [2] -4.35% | activity change, negative = inhibition [4] 3.59% | activity, negative = inhibition [5] -12% | Potency [6] > 46 µM | outcome [7] | Potency [8] | Potency [9] | activity change, negative = inhibition [10] 8.17% | Potency [11]
active: Potency [3] 6.31 µM
29.5%: max response [10, 16]

CS(=O)(=O)N1CCC2(CCCN(c3ccccn3)C2)CC1
active: Potency [3] 25.1 µM
5.95%: max response [10, 15]
inactive: Potency [1] > 11.4 µM | activity change, negative = inhibition [2] -3.01% | activity change, negative = inhibition [4] 4.17% | activity, negative = inhibition [5] 7.37% | Potency [6] > 46 µM | outcome [7] | Potency [8] | Potency [9] | activity change, negative = inhibition [10] 2.39% | Potency [11]
15.6%: max response [10, 16]

COCC(=O)N1CCC2(CC1)CN(C(c1ccccc1)c1ccccc1)C2
active: Potency [9] 25.1 µM | Potency [13] 2.51 µM
-6.58%: max response [10, 16]
inactive: Potency [1] > 11.4 µM | activity change, negative = inhibition [2] 3.82% | Potency [3] | activity change, negative = inhibition [4] 11.6% | activity, negative = inhibition [5] -8.6% | Potency [6] > 46 µM | outcome [7] | Potency [8] | Potency [12] | activity change, negative = inhibition [10] 2.84% | Potency [11]
-11.5%: max response [10, 15]

O=C(c1ccncc1)N1CCC[C@@]2(CCN(c3ncccn3)C2)C1
21.2%: max response [10, 15]
inactive: Potency [1] > 11.4 µM | activity change, negative = inhibition [2] 2.24% | Potency [3] | activity change, negative = inhibition [4] 20.3% | activity, negative = inhibition [5] 1.34% | Potency [6] > 46 µM | outcome [7] | Potency [8] | Potency [9] | activity change, negative = inhibition [10] 3.78% | Potency [11]
24.4%: max response [10, 16]

O=C(c1ccncc1)N1CCC2(CC1)CN(C(c1ccccc1)c1ccccc1)C2
-4.87%: max response [10, 15]
active: Potency [3] 15.8 µM | Potency [9] 3.98 µM | Potency [13] 0.0251 µM
inactive: Potency [1] > 11.4 µM | activity change, negative = inhibition [2] 4.62% | activity change, negative = inhibition [4] 16.7% | activity, negative = inhibition [5] -10.1% | Potency [6] > 46 µM | outcome [7] | Potency [8] | Potency [12] | activity change, negative = inhibition [10] 4.23% | Potency [11]
3.6%: max response [10, 16]

O=C(c1cccc(F)c1)N1CCC[C@@]2(CCN(Cc3nccs3)C2)C1
inactive: Potency [1] > 11.4 µM | activity change, negative = inhibition [2] 2.29% | activity change, negative = inhibition [4] 7.56% | activity, negative = inhibition [5] -0.114% | Potency [6] > 46 µM | outcome [7] | Potency [8] | Potency [9] | activity change, negative = inhibition [10] 3.24% | Potency [11]
22.4%: max response [10, 16]
active: Potency [3] 12.6 µM | Potency [12] 7.94 µM | Potency [14] 2.51 µM
16.4%: max response [10, 15]

CS(=O)(=O)N1CCC2(CCN(Cc3ccncc3)CC2)CC1
inactive: Potency [1] > 11.4 µM | activity change, negative = inhibition [2] -1.98% | Potency [3] | activity change, negative = inhibition [4] -4.26% | activity, negative = inhibition [5] 10.3% | Potency [6] > 46 µM | outcome [7] | Potency [8] | Potency [9] | activity change, negative = inhibition [10] 5.08% | Potency [11]
18.4%: max response [10, 16]
9.75%: max response [10, 15]

O=C(c1cc(C(F)(F)F)cc(C(F)(F)F)c1)N1CCC[C@@]2(CCN(Cc3nccs3)C2)C1
inactive: Potency [1] > 11.4 µM | activity change, negative = inhibition [2] 4.84% | activity change, negative = inhibition [4] -21.5% | activity, negative = inhibition [5] -3.68% | Potency [6] > 46 µM | outcome [7] | Potency [8] | Potency [9] | activity change, negative = inhibition [10] 1.58% | Potency [11]
26%: max response [10, 15]
active: Potency [3] 20 µM | Potency [12] 3.16 µM
28.9%: max response [10, 16]

COc1ccccc1CN1CC2(CCN(C(=O)c3cnccn3)CC2)C1
inactive: Potency [1] > 11.4 µM | activity change, negative = inhibition [2] 2.43% | Potency [3] | activity change, negative = inhibition [4] -17.5% | activity, negative = inhibition [5] -6.42% | Potency [6] > 46 µM | outcome [7] | Potency [8] | Potency [9] | activity change, negative = inhibition [10] 3% | Potency [11]
20.3%: max response [10, 16]
12%: max response [10, 15]

COc1ccc(NC(=O)N2CC3(CCN(C(=O)c4ccc(OC)cc4)CC3)C2)cc1
12.3%: max response [10, 15]
inactive: Potency [1] > 11.4 µM | activity change, negative = inhibition [2] -11.7% | Potency [3] | activity change, negative = inhibition [4] 16.6% | activity, negative = inhibition [5] -5.3% | Potency [6] > 46 µM | outcome [7] | Potency [8] | Potency [9] | activity change, negative = inhibition [10] 3.98% | Potency [11]
17.6%: max response [10, 16]

CC(C)NC(=O)N1CC2(CCN(C(=O)c3ccncc3)CC2)C1
inactive: Potency [1] > 11.4 µM | activity change, negative = inhibition [2] 13% | Potency [3] | activity change, negative = inhibition [4] 10.6% | activity, negative = inhibition [5] 7.63% | Potency [6] > 46 µM | outcome [7] | Potency [8] | Potency [9] | activity change, negative = inhibition [10] -0.244% | Potency [11]
15.6%: max response [10, 16]
11.6%: max response [10, 15]

Cn1cccc1C(=O)N1CCC[C@@]2(CCN(Cc3ccc(C#N)cc3)C2)C1
16.5%: max response [10, 16]
inactive: Potency [1] > 11.4 µM | activity change, negative = inhibition [2] -2.05% | Potency [3] | activity change, negative = inhibition [4] -13.8% | activity, negative = inhibition [5] -3.28% | Potency [6] > 46 µM | outcome [7] | Potency [8] | Potency [9] | activity change, negative = inhibition [10] 4.84% | Potency [11]
7.42%: max response [10, 15]

CC(C)NC(=O)N1CCCC2(CCN(S(=O)(=O)c3ccccc3)CC2)C1
inactive: Potency [1] > 11.4 µM | activity change, negative = inhibition [2] -4.26% | Potency [3] | activity change, negative = inhibition [4] -5.06% | activity, negative = inhibition [5] -5.18% | Potency [6] > 46 µM | outcome [7] | Potency [8] | Potency [9] | activity change, negative = inhibition [10] 4.51% | Potency [11]
26.7%: max response [10, 16]
20%: max response [10, 15]
active: Potency [12] 7.94 µM | Potency [13] 0.316 µM
